The source of these data is PubChem BioAssay AID2284195 (EPA ToxCast).

Active and inactive are the calls of the source. How the source made its calls: active means hit-call score of the fitted dose curve at least 0.9, where 1 is the maximum; inactive means score below 0.9.

Sequence of Retinoic acid receptor alpha (Homo sapiens) (P10276 whole entry, looked up): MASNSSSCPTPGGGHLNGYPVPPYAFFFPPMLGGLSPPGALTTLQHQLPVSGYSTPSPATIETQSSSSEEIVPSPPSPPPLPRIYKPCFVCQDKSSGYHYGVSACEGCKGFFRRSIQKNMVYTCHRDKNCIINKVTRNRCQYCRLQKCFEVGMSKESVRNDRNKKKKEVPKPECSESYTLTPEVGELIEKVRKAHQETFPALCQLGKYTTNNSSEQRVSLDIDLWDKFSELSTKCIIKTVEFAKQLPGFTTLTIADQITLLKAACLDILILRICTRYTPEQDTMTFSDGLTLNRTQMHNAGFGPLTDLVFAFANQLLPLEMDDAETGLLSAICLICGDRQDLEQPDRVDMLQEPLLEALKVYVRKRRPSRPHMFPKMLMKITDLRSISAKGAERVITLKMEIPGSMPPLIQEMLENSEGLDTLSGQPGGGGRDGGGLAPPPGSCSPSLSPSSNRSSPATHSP

This test addresses Retinoic acid receptor alpha (Homo sapiens) (UniProt P10276). Put plainly: ERF_TW_NR_hRARa: Eurofins (ERF) Nuclear Receptor (NR) Radioligand Binding LeadHunter Assay for human Retinoic Acid Receptor alpha (RARa) Agonism. How it is done:
ERF_TW_NR_hRARa is a biochemical, single-readout assay that uses extracted gene-proteins in a cell-free assay. Measurements were taken 2 hour after chemical dosing in a 96-well plate. See RARalpha Human retinoic acid NHR Binding (Agonist Radioligand) Assay, Panlabs.ERF_TW_NR_hRARa is an assay component calculated from the ERF_TW_NR_hRARa assay. It is designed to measure radioligand binding using a type of binding reporter as detected by scintillation counting with radiometry technology.Data from the assay component ERF_TW_NR_hRARa was analyzed at the assay endpoint, ERF_TW_NR_hRARa, in the positive analysis fitting direction relative to DMSO as the negative control and baseline of activity. Using a type of binding reporter, gain-of-signal activity can be used to understand changes in radioligand binding as they relate to gene RARA. To generalize the intended target to other relatable targets, this assay endpoint is annotated to the nuclear receptor intended target family, where the subfamily is retinoic acid receptor.
Human recombinant RARalpha-LBD expressed in insect cells are used in modified Tris-HCl buffer pH 7.4. A 0.025 ug aliquot is incubated with 3 nM [3H]9-cis-Retinoic acid and 1 ug Anti-GST antibody for 2 hours at 4C. Non-specific binding is estimated in the presence of 1 uM 9-cis-retinoic acid. Receptors are counted to determine [3H]9-cis-Retinoic acid specifically bound. […]
`O=C(/C=C/c1ccc(O)cc1)CC(=O)/C=C/c1ccc(O)cc1`: the AC50 was 2240 nM (active).
